In PubChem BioAssay (EPA / NIEHS):
Records with an inconclusive call do not appear. The source made the active and inactive calls. The calls were made as follows: active = hit-call score of the fitted dose curve at least 0.9, where 1 is the maximum; inconclusive = response in the unintended direction; inactive = score below 0.9.

Each compound was assayed on organic anion transporter (SLCO1B1), SLCO1B1 (gene 10599) (assay: CLD_SLCO1B1_24hr: CellzDirect (CLD) Gene Expression Assay for organic anion transporter (SLCO1B1) at 24 hours (AID 2283690)).
Procedure: CLD_24hr is a cell-based, multiplexed-readout assay that uses hepatocyte, a human liver primary cell, with measurements taken at 24 hours after chemical dosing in a 96-well plate.CLD_SLCO1B1_24hr is one of 16 assay component(s) measured or calculated from the CLD_24hr assay. It is designed to make measurements of mRNA induction, a form of inducible reporter, as detected with chemiluminescence signals by Quantitative Nuclease Protection Assay (qNPA) technology.Data from the assay component CLD_SLCO1B1_24hr was analyzed at the endpoint, CLD_SLCO1B1_24hr, in the positive analysis fitting direction relative to DMSO as the negative control and baseline of activity. Using a type of inducible reporter, gain-of-signal activity can be used to understand changes in the reporter gene as they relate to the gene SLCO1B1. Furthermore, this assay endpoint can be referred to as a primary readout. To generalize the intended target to other relatable targets, this assay endpoint is annotated to the transporter intended target family, where subfamily is organic anion transporter.
Human hepatocyte cultures were treated daily for two consecutive days with fresh dosing solutions containing appropriate concentrations of the 320 ToxCast chemicals (chemical identities were blinded to CellzDirect and other ToxCast collaborators), vehicle control (0.2% DMSO), and positive control inducers as summarized in Table 1. Due to the large number of treatment groups and chemicals examined, the ToxCast chemicals were divided into two groups (spanning two independent cultures of hepatocytes from separate donor preparations (Hu778: ToxCast plates 1 and 2; Hu776: ToxCast plates 3 and 4). Each preparation of human hepatocyte cultures was treated with respective vehicle control, medium only control, set of six positive controls/reference chemicals for the five hepatic receptor pathways, and a subset of eight of the ToxCast chemicals (indoxacarb, pyrithiobac-sodium, norflurazon, cyhalofop-butyl, methomyl, thiram, acetochlor, and propiconazole). These replicate data, coupled with internal replicates designed within the blinded ToxCast chemical library, provided additional data to evaluate interindividual differences between hepatocyte preparations and their potential impact on chemical profiles.Cell morphology and integrity were evaluated using phase-contrast microscopy as an indicator of hepatocyte cell health (Tyson & Green, 1987). Cultures for each treatment group (i.e., media, vehicle [0.2% DMSO], positive control inducers [multiple concentrations], and the ToxCast chemicals [multiple concentrations]) were observed and cell morphology was assessed relative to vehicle control cultures at each harvest time point (0, 6, 24, or 48 h). […] Images were evaluated at the conclusion of the study to assess changes in cell integrity and account for the effects of chemical exposure on uncharacteristic changes in concentration-dependent gene expression profiles. The results from these determinations of apparent cytotoxicity were annotated (yes/no) alongside the corresponding qNPA data for reference.At the conclusion of each treatment period, hepatocyte cultures (96-well) were washed with 1 volume of HBSS, lysed by addition of 25 ul ArrayPlate lysis buffer (HTG, Tucson, AZ), and 70 ul/well of Denaturation Oil, denatured by incubation at 95C for 10 min, and frozen at approximately -70C until analysis by nuclease protection assay (qNPA) (Roberts et al., 2007). For qNPA analysis, cell lysates were thawed at 50C for approximately 30 min, qNPA probes were added, and samples were incubated at 95C for 10 min to begin the detection process by denaturing the target RNA, dissociating the duplexes and secondary structure hybridization. At the conclusion of the hybridization period, S1 nuclease reagent was added to each sample to digest all nonprotected nucleotides at 50C for 60-90 min. […]

SMILES	outcome
Cc1cc(Cl)ccc1OCC(=O)O	inactive
COC(=O)N(OC)c1ccccc1COc1ccn(-c2ccc(Cl)cc2)n1	inactive
C=CC1(C)OC(=O)N(c2cc(Cl)cc(Cl)c2)C1=O (stereo unspecified)	inactive
CCOC(=O)CC(SP(=S)(OC)OC)C(=O)OCC (stereo unspecified)	inactive
COc1nc(C)nc(NC(=O)NS(=O)(=O)c2ccccc2CCC(F)(F)F)n1	inactive
CC(C)(C)c1ccc(CSc2cnn(C(C)(C)C)c(=O)c2Cl)cc1	inactive
COc1nc(C)nc(NC(=O)NS(=O)(=O)c2ccccc2Cl)n1	inactive
O=C(O)c1nc(Cl)ccc1Cl	inactive
C=CCC1=C(C)C(OC(=O)C2C(C=C(C)C)C2(C)C)CC1=O (stereo unspecified)	inactive
C#CCOS(=O)OC1CCCCC1Oc1ccc(C(C)(C)C)cc1 (stereo unspecified)	inactive
CNC(=O)ON=CC(C)(C)SC	inactive
COP(N)(=O)SC (stereo unspecified)	inactive
N#Cc1cc(Br)c(O)c(Br)c1	inactive
COC(=O)C=C(C)OP(=O)(OC)OC	inactive
COc1ccc(C(c2ccc(OC)cc2)C(Cl)(Cl)Cl)cc1	inactive
CC1COC(Cn2cncn2)(c2ccc(Oc3ccc(Cl)cc3)cc2Cl)O1 (stereo unspecified)	inactive
Cc1c(F)c(F)c(COC(=O)C2C(/C=C(\Cl)C(F)(F)F)C2(C)C)c(F)c1F (stereo unspecified)	inactive
CC(C)C1(C)N=C(c2nc3ccccc3cc2C(=O)O)NC1=O (stereo unspecified)	inactive
CCOc1cc(Oc2ccc(C(F)(F)F)cc2Cl)ccc1[N+](=O)[O-]	inactive
O=C(Nc1ccccc1)Nc1ccnc(Cl)c1	inactive
COC(=O)C(C)Oc1ccc(Oc2ccc(Cl)cc2Cl)cc1 (stereo unspecified)	inactive
CCNc1nc(Cl)nc(NCC)n1	inactive
CCON=C(CC)C1=C(O)CC(c2c(C)cc(C)cc2C)CC1=O (stereo unspecified)	inactive
CCc1nn(C)c(C(=O)NCc2ccc(C(C)(C)C)cc2)c1Cl	inactive
COC(=O)c1ccccc1C(=O)OC	inactive
Oc1ccccc1-c1ccccc1	inactive
